# Results as given in PubChem BioAssay (NCI).
# This is part of a sample that, as a whole, favours compounds with a hit. Of some 79,000 tested, about 15% had one in any assay. Calls of active or inactive are those of the source. Rule as the data show it: active = growth inhibition above about 70%; inactive = the rest.
# Assay: NCI Yeast Anticancer Drug Screen. Data for the mlh1 strain (AID 171);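 also: 0% = growth of vehicle-treated control cultures of the same strain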
# Details: S. cerevisiae mlh1 strain growth inhibition; at 11.0 µM; hits give high values
# Outline: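 Inhibition values reflect reduced yeast growth in the presence of compound, referenced to vehicle controls, using a strain chosen for its alteration in DNA repair or cell cycle control.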
row,Compound,growth inhibition
1,CC(CN(C)C)C(=O)/C=C/c1ccc(Cl)c(Cl)c1 (configuration not stated),15% (inactive)
2,CCCCCCNCCCNc1c2cc(OC)ccc2nc2cccc([N+](=O)[O-])c12,16% (inactive)
3,NC(=S)N1N=C2c3ccccc3CC[C@H]2[C@@H]1c1ccc(Cl)cc1,28% (inactive)
4,C/C(=N/NC(=S)Nc1ccccc1C)c1ccccn1,-5% (inactive)
5,O=C1/C(=C/c2ccc(Cl)c(Cl)c2)CNC/C1=C\c1ccc(Cl)c(Cl)c1,35% (inactive)
6,CC(C)OP(=O)(OC(C)C)C(=NCCO)NNc1ccc([N+](=O)[O-])cc1,3% (inactive)
7,N#CCC(=O)N/N=C(\c1ccccc1)C(c1ccccc1)C1(O)C(=O)Nc2c(Cl)ccc(Cl)c21 (configuration not stated),-1% (inactive)
8,CC(C)(CN1CCCCC1)C(=O)CC(SCCS(=O)(=O)O)c1ccccc1 (configuration not stated),3% (inactive)
9,COC1=CCC23C(=O)C=CC(=O)C2(C1)C(=O)c1ccccc1C3=O (configuration not stated),-2% (inactive)
10,CCCCN(CCCC)c1ccc(N=Nc2ccc(S(=O)(=O)O)cc2)cc1,82% (active)
11,c1ccc2nc3c(nc2c1)sc1ccccc13,19% (inactive)
12,O=C1c2ccccc2-c2ccc(N=Cc3ccccc3)cc21,-5% (inactive)
13,CNC(=S)N/N=C(/C)CCC/C(C)=N/NC(=S)NC,52% (inactive)
14,Nc1ccc(/C=C/c2ccc3cccnc3c2)cc1,-1% (inactive)
15,COc1ccc2c3c1OC(C)C31CC(=O)CCC1CC2 (configuration not stated),-3% (inactive)
16,CCOC(=O)Nc1ccc(C)c(NC(=O)OCC)c1,14% (inactive)
17,CCN(CC)CCNc1ccc2nc(C)n3c4ccc(OC)cc4c(=O)c1c23,18% (inactive)
